# Screening data as filed in PubChem.
# This is a sample that favours compounds with a hit; in the whole collection about 5.6% have one here.
# H9c2 protect = myocardial damage modulation in H9c2 cells; actives 0.63% (n = 360,000); protection from H2O2 cell death, % at 20 µM; H9c2 cardiomyocytes, H2O2 injury protection, ATPLite, 2 h;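 active = compounds giving at least 50% protection of heart cells from peroxide-induced death in the single-dose screen, raw or plate-pattern-corrected value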;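 note: 0% = DMSO wells with peroxide and 100% = DMSO wells without peroxide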
# ALR H2O2 inh = human ALR oxidase inhibition via reduced H2O2; P55789; AID 485317; actives 3.8% (n = 290,000); inhibition, % (no concentration beside the values); purified ALR, DTT oxidation, H2O2 HRP-luminol luminescence;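 active = mean replicate inhibition above about 79%, with every replicate also reaching it, limit read from the data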
# PHOSPHO1 inh = PHOSPHO1 (human) inhibition; Q8TCT1; recombinant PHOSPHO1, absorbance phosphatase assay; inhibition, % at 13.3 µM; actives 1.1% (n = 290,000); AID 1565; in the data active = inhibition above about 60%
# PfM18AAP inh-1 = PfM18AAP enzyme inhibition | recombinant PfM18AAP, H-Glu-NHMec fluorogenic cleavage | inhibition, % at 7.35 µM | actives 1.2% (n = 290,000) | AID 1822;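 active = inhibition above the campaign mean inhibition over all tested compounds plus 3 SD, cut at about 28% in these data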;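 note: 0% = plate median of test compound wells and 100% = 2 mM ZnCl2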
# PfGluPho inh = PfG6PD (Plasmodium falciparum) enzyme inhibition | actives 0.78% (n = 350,000) | PfGluPho enzyme, NADPH resazurin-diaphorase fluorescence | AID 504690 | inhibition, % at 20 µM;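 active = inhibition reaching at least a set limit at 20 µM in the primary screen, cut at about 59% in these data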;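 note: 0% = DMSO wells with substrate and 100% = DMSO wells lacking glucose-6-phosphate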
# PfM18AAP inh-2 = PfM18AAP inhibition, confirmation; shares compounds with PfM18AAP inh-1; recombinant PfM18AAP, H-Glu-NHMec fluorogenic cleavage; inhibition, % at 7.35 µM; actives 28% (n = 2,400);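 active = mean inhibition over replicate wells above the hit cutoff set for the earlier primary screen, cut at about 29% in these data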;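 note: 0% = median of test compound wells and 100% = 2 mM ZnCl2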
# CTSL1 counter = Cathepsin L (human) inhibition, confirmation. shares compounds with PfM18AAP inh-1. inhibition, % at 5.96 µM. 2,400 tested, under 10 active. purified cathepsin L1, Z-Leu-Arg-MCA fluorescence;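 active = average inhibition across replicates above the hit cutoff set in the earlier primary screen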;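 note: 0% = median of test compound wells and 100% = Z-Phe-Ala-diazomethylketone 1 µM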
# Target sequence (P07711 whole entry, looked up): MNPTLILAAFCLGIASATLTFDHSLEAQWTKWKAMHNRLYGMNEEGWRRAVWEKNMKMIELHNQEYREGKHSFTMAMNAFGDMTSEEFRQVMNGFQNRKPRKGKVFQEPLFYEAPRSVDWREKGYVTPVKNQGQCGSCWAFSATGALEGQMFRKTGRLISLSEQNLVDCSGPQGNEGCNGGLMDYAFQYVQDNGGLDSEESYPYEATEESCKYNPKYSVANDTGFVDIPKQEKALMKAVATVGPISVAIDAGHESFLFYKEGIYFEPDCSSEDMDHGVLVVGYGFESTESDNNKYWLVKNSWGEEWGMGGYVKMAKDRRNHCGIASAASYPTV
# * = called active by the depositor; · = no result given.
SMILES,H9c2 protect,ALR H2O2 inh,PHOSPHO1 inh,PfM18AAP inh-1,PfGluPho inh,PfM18AAP inh-2,CTSL1 counter
COc1cc(OCc2ccc(C)cc2)ccc1CNC[C@H]1O[C@@H](n2cnc(C(N)=O)n2)[C@H](O)[C@@H]1O,-3,·,·,·,-5,·,·
CN(C)CCCCOc1ccccc1F,3,1,47,0,2,·,·
CC1CCCN(C(=O)c2ccc(NC(=O)CC3SC(N4CCCC4)=NC3=O)cc2)C1 (stereo not given),2,30,·,·,-10,·,·
CCOC(=O)C1=C(C)N=c2s/c(=C\c3ccc(C(=O)O)cc3)c(=O)n2C1c1ccc(OC)cc1OC (stereo not given),1,·,·,-10,3,·,·
CCN1/C(=C2\C(=O)N(C)C(=S)N2C)C=Cc2cc(OC)ccc21,-2,9,-44,34*,9,-24,-3
COCCNc1nnc(SCC(=O)c2ccc3c(c2)OCO3)s1,-2,·,41,7,4,·,·
COCC(C)NC(=O)NC1(C(F)(F)F)Oc2ccc(Cl)cc2O1 (stereo not given),6,-5,4,79*,-18,66*,3
CCN(CC)c1ccc(/C=N/NC(=O)c2ccoc2C)c(O)c1,27,72,32,8,-22,·,·
Cc1cc(C(=O)CSc2nc3ccccc3c(=O)n2C)c(C)n1Cc1ccc2c(c1)OCO2,-16,-13,20,-13,-7,·,·
O=C(NNc1cccc(Cl)n1)Nc1ccc(F)cc1,-4,7,-40,52*,17,44*,-2
CC(=O)NN1C(=O)/C(=C\c2ccc(C)cc2)SC1=S,-2,-4,14,8,4,·,·
CCCCCCOc1ccc(/C=N/NC(=O)C2CC2)cc1,-9,-12,27,-6,16,·,·
C=CCc1cccc(/C=N/c2ncn[nH]2)c1O,14,·,1,57*,-6,43*,-4
N#Cc1ccc(COC(=O)CSc2nnc(C3CCCCC3)n2N)cc1,-1,3,33,-5,9,·,·
COCc1[nH]nc2c1C(c1cc(OC)c(O)c(OC)c1)C(C#N)=C(N)O2 (stereo not given),7,11,1,38*,19,-4,5
COc1ccccc1NC(=O)CSc1nc(O)cc(=O)n1-c1ccccc1OC,0,3,19,13,-19,·,·
Cc1cccc2sc(NNC(=O)c3ccc(S(=O)(=O)N4CCc5ccccc5C4)cc3)nc12,26,-22,-14,37*,5,-42,-2
CCOC(=O)C1(C)CCCN(C(=O)c2ccc(F)cc2Cl)C1 (stereo not given),-3,·,·,·,·,·,·
C=CCN(CC=C)C(=O)COC(=O)c1ccc(Sc2ncn[nH]2)c([N+](=O)[O-])c1,-3,·,45,84*,7,80*,-1
Oc1ccc(/C=N/N2CCCCC2)cc1O,69*,99*,24,66*,44,32*,-2
COc1ccc(Cl)cc1NC(=O)C(C)N1CCN(c2ccccn2)CC1 (stereo not given),-7,0,15,-6,9,·,·
Cc1ccc(-c2nnn(CC(=O)N(CC(=O)NC3CCCC3)c3cnc4ccccc4c3)n2)o1,6,-16,-21,44*,-11,-36,4
COCCCNC(=S)NNC(=S)Nc1ccc(F)cc1F,-2,10,83*,32*,-10,-19,3
O=C(N/N=C/c1coc2ccccc2c1=O)c1ccccc1Br,6,51,-3,36*,-8,-29,0
COc1cccc(CNC(=O)C2CCC(=O)N(CC3CCCCC3)C2)c1OC (stereo not given),2,-8,31,1,-2,·,·
SMILES,H9c2 protect,ALR H2O2 inh,PHOSPHO1 inh,PfM18AAP inh-1,PfGluPho inh,PfM18AAP inh-2,CTSL1 counter
COc1ccc(C(=O)NNC2=CC(=O)CC(C)(C)C2)cc1,4,24,-18,47*,-6,27,-1
CC1(OC(=O)CCc2ccccc2)C(=O)C=C2C=C(c3ccc(C#N)cc3)N(Cc3ccco3)C=C2C1=O (stereo not given),-1,-18,22,·,37,·,·
O=S(=O)(Nc1ncnc2sc3c(c12)CCC3)c1ccc(Cl)s1,2,12,7,6,-4,·,·
COc1ccc(O)c(/C=C2/SC(=S)N(Cc3ccccc3)C2=O)c1,4,3,-30,42*,54,-4,4
CCn1c(CSc2ncn[nH]2)nc2cc(C(=O)O)ccc21,3,·,3,48*,8,9,6
CC(C)CNC(=O)/C=C/C=C/CCCC/C=C/c1ccc2c(c1)OCO2,-10,1,·,·,2,·,·
